# Out of some 2,300 compounds screened, about 550 (24%) were called active. The rule behind the calls is not given here. These entries were drawn from the full list. Entries that show only a call come without a potency. Potency and affinity values are given separately.
# Test: Vero E6 cell cytotoxicity, dose response, cytotoxicity control for non-replicating M. tuberculosis project, secondary assay (AID 492998)
# Details: series mostly up to 20 µM
row,Structure (SMILES),outcome
1,Clc1cccc(/C=N\Nc2nccs2)c1,inactive
2,Cc1ccc(OCC(=O)OCc2c(C)noc2C)cc1C,inactive
3,CCOC(=O)CN1NC2(CCCC(C)C2)NC1=S (configuration not stated),inactive
4,Clc1c(OCCCn2ccnc2)ccc2ccccc12,inactive
5,Cn1c(=O)c(Oc2ccc(Cl)cc2)c(O)c2ccccc21,inactive
6,Cc1cccnc1NC(=O)c1c(O)c2ccccc2n(C)c1=O,inactive
7,C=CCn1c(=O)c(C(=O)Nc2cccnc2)c(O)c2ccccc21,inactive
8,CCn1c(=O)c(C(=O)Nc2ncccc2C)c(O)c2ccccc21,inactive
9,COc1ccc(C(O)CNc2ccc(C)cc2)cc1 (configuration not stated),inactive
10,COc1ccc(NC(=O)c2nc3ccccc3s2)cc1,inactive
11,CC(C)c1cc(C(=O)N/N=C/C=C/c2ccccc2)n[nH]1,inactive
12,O=C(COc1ccccc1)Nc1ccc(Cl)cn1,inactive
13,O=C(NCc1ccccc1CN1CCCC1)c1cc2ccccc2o1,inactive
14,O=Cc1ccnc(-c2ccc(OC(=O)c3ccco3)cc2)n1,inactive
15,CCC1CCc2sc(C(=O)NCC3CCCO3)cc2C1 (configuration not stated),inactive
16,CCOc1cc(C=O)cc(N=Nc2cccc([N+](=O)[O-])c2)c1O,inactive
17,O=C(COc1ccc2ccccc2c1Br)N1CCCC1,inactive
18,CCCn1c(=O)c(C(=O)N/N=C/c2ccccc2F)c(O)c2ccccc21,inactive
19,Nc1nonc1C(=O)N/N=C/c1ccc([N+](=O)[O-])o1,inactive
20,CC1=NN(C(=O)c2ccoc2C)C(O)(C(F)(F)F)C1 (configuration not stated),inactive
21,COC(=O)C(O)(c1ccc(NC(=S)NC(=O)c2ccccc2)cc1)C(F)(F)F (configuration not stated),inactive
22,CCOC(=O)Nc1ccc2c(c1)N(C(=O)CCCl)c1ccccc1[S@]2=O,inactive
23,C=CCn1c(O)c(C(C)=Nc2ccc(C(=O)OCC)cc2)c(=O)[nH]c1=O,inactive
24,CCCCNC(=O)Nc1nnc(-c2ccc(Cl)cc2)o1,inactive
25,CCOC(=O)c1ccc(NC2OC(=O)c3ccccc32)cc1 (configuration not stated),inactive
26,C=CCN=C1SC(CC)C(=O)N1S(=O)(=O)c1ccc(C)cc1 (configuration not stated),inactive
27,Cc1ccc(C(=O)CCC2CCCC2=O)cc1 (configuration not stated),inactive

# Source: PubChem BioAssay AID492998 (Southern Research Specialized Biocontainment Screening …, 2010)
